What all share (assay): PBM; 200 nM protein, PBS
What all share (details): dsDNA, one strand shown

For one assay, the target named is T1, NKX2-6 (Homo sapiens, UniProt A6NCS4 118-204, R150C).
T1 sequence: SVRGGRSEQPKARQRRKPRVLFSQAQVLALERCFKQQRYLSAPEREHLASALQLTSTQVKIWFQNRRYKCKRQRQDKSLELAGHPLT

Assay [1] concerns the target T2, PAX4 (Homo sapiens, UniProt O43316 9-242).
T2 sequence: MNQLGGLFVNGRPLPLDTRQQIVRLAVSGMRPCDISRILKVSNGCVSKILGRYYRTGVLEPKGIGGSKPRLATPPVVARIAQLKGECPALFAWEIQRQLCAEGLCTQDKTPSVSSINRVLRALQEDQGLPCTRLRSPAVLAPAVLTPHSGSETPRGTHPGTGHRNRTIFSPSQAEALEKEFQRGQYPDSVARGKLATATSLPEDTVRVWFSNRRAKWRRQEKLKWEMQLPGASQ

For assay [2], the target named is ALX1 (Homo sapiens, UniProt Q15699 118-204, L144V).
Assay [3] addresses T3, PAX4 (Homo sapiens, UniProt O43316 9-242, R200Q).
T3 sequence: T2 sequence with R192Q

Assay [4] concerns the target ALX1 (Homo sapiens, UniProt Q15699 118-204, L144R).
Assay [5] deals with T4, PAX4 (Homo sapiens, UniProt O43316 9-242, R227W).
T4 sequence: T2 sequence with R219W

For assay [6], the target named is ALX1 (Homo sapiens, UniProt Q15699 118-204).
Assay [7] addresses ALX4 (Homo sapiens, UniProt Q9H161 200-286).
The target in assay [8] is PRRX1 (Homo sapiens, UniProt P54821 80-166, F113S).
Assay [9] deals with ALX4 (Homo sapiens, UniProt Q9H161 200-286, Q225E).
The target of assay [10] is PRRX1 (Homo sapiens, UniProt P54821 80-166).
Assay [11] has as its target PROP1 (Homo sapiens, UniProt O75360 56-141).
Assay [12] has as its target PROP1 (Homo sapiens, UniProt O75360 56-141, R99H).
Assay [13] addresses PROP1 (Homo sapiens, UniProt O75360 56-141, F88S).
Assay [14] concerns the target MSX2 (Homo sapiens, UniProt P35548 130-214, R199I).
Assay [15] has as its target MSX2 (Homo sapiens, UniProt P35548 130-214).
Assay [16] concerns the target MSX2 (Homo sapiens, UniProt P35548 130-214, F161Y).

Our source for the binding signal values is PMC11006913.

Substitutions are numbered along the chain they refer to.

ALX1 (Homo sapiens, UniProt Q15699 118-204), sequence (Q15699 118-204): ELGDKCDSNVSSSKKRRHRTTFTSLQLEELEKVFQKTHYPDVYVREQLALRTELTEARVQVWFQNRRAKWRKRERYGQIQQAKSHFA
PRRX1 (Homo sapiens, UniProt P54821 80-166), sequence (P54821 80-166): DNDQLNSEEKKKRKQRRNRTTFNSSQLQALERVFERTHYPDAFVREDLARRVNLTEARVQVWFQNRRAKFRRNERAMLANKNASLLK
ALX4 (Homo sapiens, UniProt Q9H161 200-286, Q225E), sequence (Q9H161 200-286 Q225E): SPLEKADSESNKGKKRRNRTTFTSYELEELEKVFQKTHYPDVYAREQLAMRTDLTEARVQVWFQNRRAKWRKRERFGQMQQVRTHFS
ALX4 (Homo sapiens, UniProt Q9H161 200-286), sequence (Q9H161 200-286): as the sequence (Q9H161 200-286 Q225E) above, with E26Q counted along it
PRRX1 (Homo sapiens, UniProt P54821 80-166, F113S), sequence (P54821 80-166 F113S): as the sequence (P54821 80-166) above, with F34S counted along it
ALX1 (Homo sapiens, UniProt Q15699 118-204, L144V), sequence (Q15699 118-204 L144V): as the sequence (Q15699 118-204) above, with L27V counted along it
ALX1 (Homo sapiens, UniProt Q15699 118-204, L144R), sequence (Q15699 118-204 L144R): as the sequence (Q15699 118-204) above, with L27R counted along it
PROP1 (Homo sapiens, UniProt O75360 56-141, R99H), sequence (O75360 56-141 R99H): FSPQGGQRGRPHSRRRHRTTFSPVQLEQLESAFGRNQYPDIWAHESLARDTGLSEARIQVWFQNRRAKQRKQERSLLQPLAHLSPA
PROP1 (Homo sapiens, UniProt O75360 56-141), sequence (O75360 56-141): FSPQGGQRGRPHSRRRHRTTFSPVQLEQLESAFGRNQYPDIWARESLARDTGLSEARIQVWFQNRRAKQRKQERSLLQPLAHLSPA
PROP1 (Homo sapiens, UniProt O75360 56-141, F88S), sequence (O75360 56-141 F88S): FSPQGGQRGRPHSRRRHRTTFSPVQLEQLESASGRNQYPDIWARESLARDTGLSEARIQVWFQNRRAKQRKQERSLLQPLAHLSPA
MSX2 (Homo sapiens, UniProt P35548 130-214, R199I), sequence (P35548 130-214 R199I): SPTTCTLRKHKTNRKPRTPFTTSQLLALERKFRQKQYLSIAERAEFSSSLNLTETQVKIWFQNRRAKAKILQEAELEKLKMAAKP
MSX2 (Homo sapiens, UniProt P35548 130-214), sequence (P35548 130-214): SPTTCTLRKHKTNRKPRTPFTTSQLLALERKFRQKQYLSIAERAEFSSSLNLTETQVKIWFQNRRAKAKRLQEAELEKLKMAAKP
MSX2 (Homo sapiens, UniProt P35548 130-214, F161Y), sequence (P35548 130-214 F161Y): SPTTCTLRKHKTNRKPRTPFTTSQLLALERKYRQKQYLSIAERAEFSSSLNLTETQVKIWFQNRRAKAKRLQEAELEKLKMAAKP

For CGGGGGTC, in the assay with NKX2-6, the binding signal is 9.26 upbm affinity estimate (log intensity, higher = more binding, comparable within an allelic series).

Consider GTGGGGGA, for which the binding signal with PAX4 [1] was 9.25 upbm affinity estimate (log intensity, higher = more binding, comparable within an allelic series); in the assay with ALX1 [2], 6.51 upbm affinity estimate (log intensity, higher = more binding, comparable within an allelic series); with PAX4 [3] it was 9.37 upbm affinity estimate (log intensity, higher = more binding, comparable within an allelic series); with ALX1 [4] it was 6.24 upbm affinity estimate (log intensity, higher = more binding, comparable within an allelic series); with PAX4 [5], 9.48 upbm affinity estimate (log intensity, higher = more binding, comparable within an allelic series); in the assay with ALX1 [6], 6.29 upbm affinity estimate (log intensity, higher = more binding, comparable within an allelic series).

For the sequence CCCTTGCG, the binding signal with ALX4 [7] was 7.92 upbm affinity estimate (log intensity, higher = more binding, comparable within an allelic series); with PRRX1 [8], 9.08 upbm affinity estimate (log intensity, higher = more binding, comparable within an allelic series); in the assay with ALX4 [9], 7.92 upbm affinity estimate (log intensity, higher = more binding, comparable within an allelic series); with PRRX1 [10] it was 9.11 upbm affinity estimate (log intensity, higher = more binding, comparable within an allelic series).

For ATTAATCA, the binding signal in the assay with ALX4 [7] was 13.7 upbm affinity estimate (log intensity, higher = more binding, comparable within an allelic series); in the assay with PRRX1 [8] it was 11.3 upbm affinity estimate (log intensity, higher = more binding, comparable within an allelic series); with ALX4 [9] it was 12.7 upbm affinity estimate (log intensity, higher = more binding, comparable within an allelic series); with ALX1 [2], 11.5 upbm affinity estimate (log intensity, higher = more binding, comparable within an allelic series); with ALX1 [4], 11.3 upbm affinity estimate (log intensity, higher = more binding, comparable within an allelic series); in the assay with ALX1 [6] it was 12 upbm affinity estimate (log intensity, higher = more binding, comparable within an allelic series). For the same sequence, in the assay with PRRX1 [10], the binding signal is 13.3 upbm affinity estimate (log intensity, higher = more binding, comparable within an allelic series).

In the case of CCTGCCCC, the binding signal in the assay with PAX4 [1] was 9.15 upbm affinity estimate (log intensity, higher = more binding, comparable within an allelic series); with PAX4 [3], 9.01 upbm affinity estimate (log intensity, higher = more binding, comparable within an allelic series); with PAX4 [5] it was 9.13 upbm affinity estimate (log intensity, higher = more binding, comparable within an allelic series).

For CCAACGGA, the binding signal in the assay with PRRX1 [8] was 9.38 upbm affinity estimate (log intensity, higher = more binding, comparable within an allelic series); with PROP1 [11], 6.62 upbm affinity estimate (log intensity, higher = more binding, comparable within an allelic series); with PROP1 [12] it was 6.69 upbm affinity estimate (log intensity, higher = more binding, comparable within an allelic series); with PROP1 [13], 6.66 upbm affinity estimate (log intensity, higher = more binding, comparable within an allelic series); with PRRX1 [10], 9.16 upbm affinity estimate (log intensity, higher = more binding, comparable within an allelic series).

In the case of GACCGTGC, the binding signal with PRRX1 [8] is 9.27 upbm affinity estimate (log intensity, higher = more binding, comparable within an allelic series); with PRRX1 [10], 9.23 upbm affinity estimate (log intensity, higher = more binding, comparable within an allelic series).

In the case of AGGCGCGC, the binding signal in the assay with ALX1 [2] was 6.59 upbm affinity estimate (log intensity, higher = more binding, comparable within an allelic series); in the assay with ALX1 [4], 6.72 upbm affinity estimate (log intensity, higher = more binding, comparable within an allelic series); with ALX1 [6], 6.44 upbm affinity estimate (log intensity, higher = more binding, comparable within an allelic series).

With CGCTGGCC, the binding signal with PAX4 [1] is 9.12 upbm affinity estimate (log intensity, higher = more binding, comparable within an allelic series); in the assay with PAX4 [3], 9.12 upbm affinity estimate (log intensity, higher = more binding, comparable within an allelic series); with PAX4 [5] it was 9.18 upbm affinity estimate (log intensity, higher = more binding, comparable within an allelic series).

CCCGCGGG: the binding signal in the assay with PRRX1 [8] is 9.46 upbm affinity estimate (log intensity, higher = more binding, comparable within an allelic series); with PRRX1 [10] it was 9.2 upbm affinity estimate (log intensity, higher = more binding, comparable within an allelic series).

With AGACCAGC, the binding signal in the assay with PAX4 [1] was 9.21 upbm affinity estimate (log intensity, higher = more binding, comparable within an allelic series); with PAX4 [3], 9.31 upbm affinity estimate (log intensity, higher = more binding, comparable within an allelic series); with PAX4 [5], 9.29 upbm affinity estimate (log intensity, higher = more binding, comparable within an allelic series).

With CGGGACCA, the binding signal with NKX2-6 is 9.71 upbm affinity estimate (log intensity, higher = more binding, comparable within an allelic series).

Consider GAGCCGGC, for which the binding signal with NKX2-6 is 9.46 upbm affinity estimate (log intensity, higher = more binding, comparable within an allelic series); in the assay with MSX2 [14], 9.47 upbm affinity estimate (log intensity, higher = more binding, comparable within an allelic series); in the assay with MSX2 [15], 9.45 upbm affinity estimate (log intensity, higher = more binding, comparable within an allelic series); with MSX2 [16], 9.45 upbm affinity estimate (log intensity, higher = more binding, comparable within an allelic series).

GCTGCGCC: the binding signal with ALX4 [7] is 8.05 upbm affinity estimate (log intensity, higher = more binding, comparable within an allelic series); with ALX4 [9], 8.03 upbm affinity estimate (log intensity, higher = more binding, comparable within an allelic series); in the assay with PROP1 [11], 6.8 upbm affinity estimate (log intensity, higher = more binding, comparable within an allelic series); with PROP1 [12] it was 6.45 upbm affinity estimate (log intensity, higher = more binding, comparable within an allelic series); with PROP1 [13], 6.48 upbm affinity estimate (log intensity, higher = more binding, comparable within an allelic series).

As for CCAGCTCG, the binding signal in the assay with ALX4 [7] is 8.09 upbm affinity estimate (log intensity, higher = more binding, comparable within an allelic series); with ALX4 [9], 8.29 upbm affinity estimate (log intensity, higher = more binding, comparable within an allelic series).

Consider ACCCCCGT, for which the binding signal with ALX1 [2] was 6.28 upbm affinity estimate (log intensity, higher = more binding, comparable within an allelic series); with ALX1 [4], 6.2 upbm affinity estimate (log intensity, higher = more binding, comparable within an allelic series); with ALX1 [6], 6.29 upbm affinity estimate (log intensity, higher = more binding, comparable within an allelic series).

As to CCCCCGTA, the binding signal is 9 upbm affinity estimate (log intensity, higher = more binding, comparable within an allelic series) with PRRX1 [8] and 9.39 upbm affinity estimate (log intensity, higher = more binding, comparable within an allelic series) in the assay with PRRX1 [10].

As to CTGGAGCC, the binding signal with ALX4 [7] was 7.69 upbm affinity estimate (log intensity, higher = more binding, comparable within an allelic series); with ALX4 [9], 8.02 upbm affinity estimate (log intensity, higher = more binding, comparable within an allelic series).

Turning to CCTGTGGA, the binding signal in the assay with ALX4 [7] is 8.17 upbm affinity estimate (log intensity, higher = more binding, comparable within an allelic series); with ALX4 [9] it was 8.04 upbm affinity estimate (log intensity, higher = more binding, comparable within an allelic series).

Regarding CAGGCACG, the binding signal was 9.38 upbm affinity estimate (log intensity, higher = more binding, comparable within an allelic series) in the assay with PRRX1 [8] and 9.24 upbm affinity estimate (log intensity, higher = more binding, comparable within an allelic series) with PRRX1 [10].

In the case of CGGGAAAG, the binding signal with ALX1 [2] was 6.35 upbm affinity estimate (log intensity, higher = more binding, comparable within an allelic series); with ALX1 [4], 6.49 upbm affinity estimate (log intensity, higher = more binding, comparable within an allelic series); with ALX1 [6], 6.44 upbm affinity estimate (log intensity, higher = more binding, comparable within an allelic series).
